Reference: PubChem BioAssay AID577 (University of Pittsburgh Molecular Library Screening Center, 2007)
Among all 65,000 compounds or so, about 120 (0.18%) were called active. Cut-off read from the data, not from the text of the source: active = z-score below about -3; inactive = the rest. For the sample, actives were picked, then their nearest neighbours and some compounds at random.

These compounds were tested against Genome polyprotein (West Nile virus) (UniProt P06935) (assay: inhibitors of WNV NS2B-NS3 protease, primary screen, biochemical, fluorogenic substrate (AID 577)). Details: fluorogenic substrate Ex360/Em465, hits give low values.
Genome polyprotein (West Nile virus), sequence (P06935 1371-1501 limits assumed): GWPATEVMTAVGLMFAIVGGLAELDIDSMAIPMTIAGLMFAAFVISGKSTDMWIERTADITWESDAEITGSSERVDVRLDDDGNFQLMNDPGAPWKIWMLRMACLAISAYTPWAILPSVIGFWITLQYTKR
Genome polyprotein (West Nile virus), sequence (P06935 1502-1679 limits assumed): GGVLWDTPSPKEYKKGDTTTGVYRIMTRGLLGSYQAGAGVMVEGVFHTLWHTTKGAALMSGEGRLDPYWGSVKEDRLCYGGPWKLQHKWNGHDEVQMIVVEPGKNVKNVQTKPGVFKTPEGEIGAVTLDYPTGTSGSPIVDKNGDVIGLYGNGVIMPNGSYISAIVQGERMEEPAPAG
`C=CCn1c(COc2cccc3cccnc23)nnc1SCC(=O)OC` was tested, and the z-score was -1.04 (inactive).
In the case of `CCNC(=O)N1CCNC(=O)C1CC(=O)Nc1ccc(C(=O)OCC)cc1` (centres undefined), the z-score is reported as -0.78 (inactive).
In the case of `CC(C)CCNC(=O)CN(C(=O)Cn1nnc(-c2ccc(F)cc2)n1)C1CCCC1`, the z-score is reported as -0.44 (inactive).
For `CCn1cc(C(=O)N2CCN(C3CCCCC3)CC2)c2cc(OC)c(OC)cc2c1=O`, the z-score was 0.44 (inactive).
With `Cc1ccc(C)c(NC(=O)C2CC(=O)N(C(C)C)C2)c1` (centres undefined) the z-score was -0.7 (inactive).
For `C=C(C)COc1ccc(-c2n[nH]c(C)c2-c2ccccc2OC)c(O)c1`, the z-score was 0.16 (inactive).
In the case of `Cn1nc(-c2ccc(N3CCOCC3)c(NC(=O)c3ccccc3)c2)c2ccccc2c1=O`, the z-score is reported as -0.07 (inactive).
With `O=C1CCC(Cc2ccccc2)N1` (centres undefined) the z-score was 0.78 (inactive).
In the case of `Cc1noc(C)c1COC(=O)Cn1c(C)nc2ccccc21`, the z-score is reported as -1.33 (inactive).
In the case of `O=C(c1cccc(S(=O)(=O)N2CCOCC2)c1)N1CCOCC1`, the z-score is reported as -0.56 (inactive).
With `CC(C)n1c(C(O)c2ccccc2)nc2ccccc21` (centres undefined) the z-score was -1.05 (inactive).
For `Cc1ccc(S(=O)(=O)n2nc(OC(=O)C(C)(C)C)cc2N)cc1`, the z-score was 0.18 (inactive).
`CCC(C)(NC(=O)c1ccccn1)C(=O)NC1CCCCC1` (centres undefined) was tested, and the z-score was 0.53 (inactive).
`COc1ccc(CCNC(=O)CSc2nnc(-c3cccc(F)c3)o2)cc1OC` was tested, and the z-score was 0.62 (inactive).
`O=C(NCc1ccco1)c1ccc(CS(=O)(=O)Cc2ccc(F)cc2)o1` was tested, and the z-score was -0.19 (inactive).
For `Cc1nn(Cc2ccccc2)c(Cl)c1C(=O)OC1CCOC1=O` (centres undefined), the z-score was 0.09 (inactive).
For `CCOC(=O)N1CCN(C(=O)c2ccc(S(=O)(=O)c3ccc(C)cc3)c(NC(C)=O)c2)CC1`, the z-score was 0.25 (inactive).
In the case of `CCCCN=C(N)/C(C(=O)OCC)=C(\O)c1ccc(OC)cc1`, the z-score is reported as 0.82 (inactive).
With `CCC(C)n1[nH]c(=O)c2c(C)cc(C)nc21` (centres undefined) the z-score was 0.11 (inactive).
`CN(C)c1nc(N)nc(CSc2nnnn2-c2cccc3ccccc23)n1` was tested, and the z-score was -0.13 (inactive).
With `O=C(Nc1ccon1)c1sc2ccccc2c1Cl` the z-score was 1.15 (inactive).
`Cc1cc(C)c(C)c(S(=O)(=O)Nc2ccc(O)cc2)c1C` was tested, and the z-score was -1.62 (inactive).
For `O.O.O.O=S(=O)([O-])OC[C@H]1O[C@@H](O[C@]2(COS(=O)(=O)[O-])O[C@H](OS(=O)(=O)[O-])[C@@H](OS(=O)(=O)[O-])[C@@H]2OS(=O)(=O)[O-])[C@H](OS(=O)(=O)[O-])[C@@H](OS(=O)(=O)[O-])[C@@H]1OS(=O)(=O)[O-].[Al]`, the z-score was -0.72 (inactive).
With `Cn1c(=O)c2[nH]c(NCC3CCCO3)nc2n(-c2ccccc2)c1=O` (centres undefined) the z-score was -0.17 (inactive).
With `Cc1ccc(C(C(=O)NC2CCCC2)N(Cc2ccco2)C(=O)CCC(=O)Nc2ccccn2)cc1` (centres undefined) the z-score was 0.98 (inactive).
With `O=C(CC1N=C2c3ccccc3N=C(SCc3ccccc3Cl)N2C1=O)NCc1ccco1` (centres undefined) the z-score was 1.46 (inactive).
For `CCCn1c(=O)c2[nH]c(C3CCCC3)nc2n(CCC)c1=O`, the z-score was 0.05 (inactive).
`CC1CSc2nnc(CCc3ccccc3)n21` (centres undefined) was tested, and the z-score was -0.75 (inactive).
`CC(=O)N1CC2(C)CN(C(C)=O)CC(C)(C1)C2=O` was tested, and the z-score was -0.17 (inactive).
In the case of `COC(=O)c1ccccc1NC(=O)CSc1ccccn1`, the z-score is reported as -0.33 (inactive).
In the case of `CCN(CC)C(=O)CSc1nnc(-c2cnccn2)n1-c1ccc(C)cc1`, the z-score is reported as 0.78 (inactive).
In the case of `CCOC1CCCCC1NS(=O)(=O)c1ccc(Cl)cc1` (centres undefined), the z-score is reported as -0.25 (inactive).
With `COc1ccc(CCN=C2SCC(=O)N2C)cc1OC` the z-score was -0.84 (inactive).
`NS(=O)(=O)c1cc2c(cc1Cl)NC(C(Cl)Cl)NS2(=O)=O` (centres undefined) was tested, and the z-score was 1.86 (inactive).
In the case of `O=C(O)Cc1ccc(NC(=O)C2CCCCC2C(=O)O)cc1` (centres undefined), the z-score is reported as 0.69 (inactive).
`O=C(O)C1CCN1C1CCCCC1` (centres undefined) was tested, and the z-score was -0.3 (inactive).
`COc1ccc2c(Cl)c(-c3nnco3)sc2c1` was tested, and the z-score was -0.13 (inactive).
With `CCSC1(SCC)N=C(N)C2(C#N)C(c3ccccc3)NC(C)=CC12C#N` (centres undefined) the z-score was -1.23 (inactive).
In the case of `CCOC(=O)C1CCCN(C(=O)c2ccc(CS(=O)(=O)c3ccc(Br)cc3)o2)C1` (centres undefined), the z-score is reported as -0.97 (inactive).
In the case of `O=C(Nc1ccc2c(c1)OCO2)C1CC(c2c(F)cccc2Cl)=NO1` (centres undefined), the z-score is reported as 1.16 (inactive).
For `O=C(NCC1CCCO1)C(C(=O)c1ccccc1)n1cc(Cl)ccc1=O` (centres undefined), the z-score was -0.94 (inactive).
`O=C(CCCN1C(=O)CSc2ncccc21)N1CCN(c2cccc(C(F)(F)F)c2)CC1` was tested, and the z-score was 0.85 (inactive).
`Nc1cc(OC(=O)c2ccccc2Br)nn1S(=O)(=O)c1ccccc1` was tested, and the z-score was -6.2 (active).
With `Cc1cc(N2CCCC2=O)cc(C)c1S(N)(=O)=O` the z-score was 0.56 (inactive).
For `CCOC(=O)c1cnc(-n2nc(C)cc2C)nc1-n1nc(C)cc1C`, the z-score was 0.5 (inactive).
For `Cc1cc(N2C(=O)C(=O)/C(=C(/O)c3ccc(Cl)cc3)C2c2cccc(Br)c2)no1` (centres undefined), the z-score was 0.05 (inactive).
For `CC(C)OCCCNC(=O)C1CC(=O)N(C2CCCCCCC2)C1` (centres undefined), the z-score was -1.25 (inactive).
With `COc1ccc(S(=O)(=O)N2CCN(c3ncnc4c(-c5ccccc5)nsc34)CC2)cc1` the z-score was -0.64 (inactive).
For `O=C1CSC(c2cccc(F)c2)N1c1ccccc1F` (centres undefined), the z-score was -0.93 (inactive).
`CC(C(=O)N1CCOCC1)N1c2cccc3cccc(c23)S1(=O)=O` (centres undefined) was tested, and the z-score was -0.43 (inactive).
`CCCOc1ccc(Cn2c(O)cc(=O)[nH]c2=O)cc1` was tested, and the z-score was 0.4 (inactive).
With `CCCOc1ccc2c3c(c(=O)oc2c1OCCC)CCC3` the z-score was -0.02 (inactive).
With `CCOC(=O)C1=C(CNC2CCCCC2)NC(=O)NC1c1cc(C)ccc1C` (centres undefined) the z-score was -0.35 (inactive).
`Cc1ccc(F)cc1NC(=O)c1cccc(N(C)C)c1` was tested, and the z-score was -0.19 (inactive).
For `CCN(CC(=O)NC(C)C)C(=O)CCNC(=O)c1ccc(Cl)cc1`, the z-score was -3.81 (active).
For `Cc1ccccc1-c1nc(CS(=O)(=O)CC(=O)N2CCc3ccccc3C2)c(C)o1`, the z-score was -0.21 (inactive).
In the case of `Cc1cccc2nc(CNc3ccc(F)cc3)cn12`, the z-score is reported as -0.49 (inactive).
`O=C(Nc1ccccc1N1CCCCC1)c1ccc2nccnc2c1` was tested, and the z-score was -0.92 (inactive).
With `CCOc1ccc(OCC)c(NC(=O)CSc2nnc(Cn3cnc4ccccc43)n2C)c1` the z-score was 1.68 (inactive).
With `CCCn1c(O)c(CN2CCCC(C)C2)c(C)c(C#N)c1=O` (centres undefined) the z-score was -0.51 (inactive).
`COC(=O)c1cc(NC2c3ccccc3C(=O)N2c2ccc(Cl)cn2)cc(C(=O)OC)c1` (centres undefined) was tested, and the z-score was -0.39 (inactive).
For `Cc1ccc(OCC(=O)Nc2ccc(-c3nnc(-c4ccco4)o3)cc2)cc1`, the z-score was -3.16 (active).
In the case of `CCOC(=O)C1CCN(C(=O)CC2C(=O)N(Cc3ccccc3)C(C)c3nc4ccccc4n32)CC1` (centres undefined), the z-score is reported as -0.76 (inactive).
`CCOC(=O)c1sc(=S)n2c1[nH]c(=O)c1ccc(C(=O)OC)cc12` was tested, and the z-score was 0.38 (inactive).
`CC(=O)N1CCN(C(=O)c2cccc(S(=O)(=O)Nc3ccc(C)cc3)c2)CC1` was tested, and the z-score was -4.83 (active).
`O=C(NCc1cccnc1)c1ccc(CS(=O)(=O)c2ccc(Br)cc2)o1` was tested, and the z-score was -0.48 (inactive).
`CCOc1ccc(-c2nnc(-c3ccco3)o2)cc1` was tested, and the z-score was -0.08 (inactive).
With `CCOC(=O)C1CCCN(C(=O)Cn2ncc3c(=O)oc4ccc(C)cc4c32)C1` (centres undefined) the z-score was -0.8 (inactive).
`COc1ccc(OC)c(S(=O)(=O)Nc2ccccc2F)c1` was tested, and the z-score was 0.89 (inactive).
For `COc1ccc(-n2c(SCC(=O)Nc3ccc4c(c3)OCO4)nnc2C(C)N2CCCCC2)cc1` (centres undefined), the z-score was -0.67 (inactive).
`CSc1sc(C)cc1C1C(C#N)=C(N)N(c2cccnc2)C2=C1C(=O)CCC2` (centres undefined) was tested, and the z-score was 0.7 (inactive).
In the case of `CCC(=O)N1CCN=C1SCc1ccc(F)cc1`, the z-score is reported as 0.56 (inactive).
`CCc1nc2oc3ccccc3c(=O)c2c(=O)n1Cc1ccc(OC)cc1` was tested, and the z-score was -0.51 (inactive).
For `CN1CCN(C(=O)c2ccc(NS(=O)(=O)c3ccccc3)cc2)CC1`, the z-score was 0.73 (inactive).
In the case of `COc1ccc(CCNS(=O)(=O)c2ccc(F)cc2)cc1OC`, the z-score is reported as -0.37 (inactive).
With `Cc1nnc(SCC(=O)Nn2cnnc2)s1` the z-score was 0.2 (inactive).
In the case of `CC(=O)N1C(=O)C2(Nc3ccccc3N2)c2ccccc21`, the z-score is reported as -0.34 (inactive).
For `Cc1noc(C)c1S(=O)(=O)NCCc1ccc(S(N)(=O)=O)cc1`, the z-score was -0.09 (inactive).
In the case of `CC1Cc2ccccc2N1C(=O)CSc1nc2ccccc2o1` (centres undefined), the z-score is reported as -0.42 (inactive).
With `O=C(Nc1cccc(Cl)c1)OCc1ccccn1` the z-score was 0.46 (inactive).
For `Clc1ccc(Cc2nn3c(-c4ccncc4)nnc3s2)cc1`, the z-score was 0.04 (inactive).
For `COCc1cc(C)nc(SCC(=O)Nc2cccc(C)c2)c1C#N`, the z-score was 1.36 (inactive).
`COCCn1c(CN(Cc2ccccc2)Cc2ccccc2)nc2c1c(=O)n(C)c(=O)n2C` was tested, and the z-score was 0.73 (inactive).
In the case of `CC(=O)c1ccc(NC(=O)N[C@@H](Cc2ccccc2)C(=O)O)cc1`, the z-score is reported as 1.38 (inactive).
`CCCCc1nc2ccccc2c(NC(=O)CN2CCN(C)CC2)c1CCC` was tested, and the z-score was -1.27 (inactive).
`Cc1ccc(NC(=O)C2CCCN(S(=O)(=O)c3c(C)noc3C)C2)c(C)c1` (centres undefined) was tested, and the z-score was -1.04 (inactive).
`c1ccc(-c2nnc3n2NC(c2ccc4c(c2)OCO4)S3)cc1` (centres undefined) was tested, and the z-score was -0.39 (inactive).
`c1ccc(-c2cn3cccnc3n2)cc1` was tested, and the z-score was 1.38 (inactive).
`COc1ccc2oc(C)c(NC(C)=O)c2c1` was tested, and the z-score was -0.59 (inactive).
In the case of `Cc1cccc(N2CC(C)Cn3c2nc2c3c(=O)n(CC(=O)OCc3ccccc3)c(=O)n2C)c1` (centres undefined), the z-score is reported as -0.58 (inactive).
In the case of `Cc1ccccc1N1CC(c2nc3ccccc3[nH]2)CC1=O` (centres undefined), the z-score is reported as 1.22 (inactive).
In the case of `CC(NC(=O)CN1CCN(Cc2ccc(Cl)cc2)C1=O)c1ccc2c(c1)OCCO2` (centres undefined), the z-score is reported as 0.67 (inactive).
In the case of `CCOc1ccccc1NC(=O)c1cc(S(=O)(=O)N2CCC3(CC2)OCCO3)ccc1F`, the z-score is reported as -0.89 (inactive).
With `CCCN(CCC)CCNC(=O)c1cc2c(C)nc3ccccc3c2o1` the z-score was 0.99 (inactive).
`O=C(CN1C(=O)COc2ccccc21)Nc1ccc(F)cc1` was tested, and the z-score was 1.4 (inactive).
`O=C(c1ccccc1)c1cccn1CC(=O)N1CCN(c2ccc(F)cc2)CC1` was tested, and the z-score was -1.05 (inactive).
With `COc1ccc(C(=O)c2oc3ccc(Br)cc3c2NC(C)=O)cc1` the z-score was -3 (active).
`CC(=O)C1=C(O)C(=O)N(c2ccc(S(N)(=O)=O)cc2)C1c1ccccc1F` (centres undefined) was tested, and the z-score was -0.26 (inactive).
With `Cc1cccc(-n2c(N)cc(=O)nc2SC(C)C(=O)NC2CCCCC2)c1` (centres undefined) the z-score was -0.09 (inactive).
